Data published in PubChem BioAssay AID1159580 (chemical genetic matrix, 2015).
Among all 5,500 compounds or so, about 2,000 (36%) were called active. Another 18% or so got no clear call; they are omitted. Cut-off read from the data, not from the text of the source: active = normalized growth mostly below about 0.91 (no sharp cut-off); inconclusive = no clear call, values can overlap the other calls; inactive = mostly above about 0.92. The list shows a part of the results.

Test: chemical genetic growth profiling, strain panel (AID 1159580);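 note: tested at 20 µM; growth read once vehicle control cultures reached saturation at 30 °C; 1 = growth at the plate median or of vehicle wells; lower values mean less growth of the strain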
Settings: growth OD
[1] = S. cerevisiae deletion strains, locus YAL013W, strain DEP1, stronger effect = lower value
[2] = S. cerevisiae deletion strains, locus YBR229C, strain ROT2, stronger effect = lower value
[3] = S. cerevisiae deletion strains, locus YDL101C, strain DUN1, stronger effect = lower value
[4] = S. cerevisiae deletion strains, locus YDR150W, strain NUM1, stronger effect = lower value
[5] = S. cerevisiae deletion strains, locus YGR078C, strain PAC10, stronger effect = lower value
[6] = S. cerevisiae deletion strains, locus YHR030C, strain SLT2, stronger effect = lower value
[7] = S. cerevisiae deletion strains, locus YLR039C, strain RIC1, stronger effect = lower value
[8] = S. cerevisiae deletion strains, locus YLR262C, strain YPT6, stronger effect = lower value
[9] = S. cerevisiae deletion strains, locus YMR263W, strain SAP30, stronger effect = lower value
[10] = S. cerevisiae deletion strains, locus YNL153C, strain GIM3, stronger effect = lower value
[11] = S. cerevisiae deletion strains, locus YNL322C, strain KRE1, stronger effect = lower value
[12] = S. cerevisiae deletion strains, locus YPL055C, strain LGE1, stronger effect = lower value
[13] = S. cerevisiae deletion strains, locus YPL241C, strain CIN2, stronger effect = lower value
[14] = S. cerevisiae deletion strains, locus YMR307W, strain GAS1, stronger effect = lower value

Measured: normalized growth

O=C(CSCc1cccc2ccccc12)NNC(=S)Nc1ccccc1Cl
inactive: [1] 0.969 | [2] 0.991 | S. cerevisiae deletion strains, locus YCL061C, strain MRC1, stronger effect = lower value 0.971 | [3] 0.987 | [4] 0.933 | [5] 0.984 | [6] 0.728 | S. cerevisiae deletion strains, locus YHR087W, strain rtc3, stronger effect = lower value 1.02 | S. cerevisiae deletion strains, locus YJR043C, strain POL32, stronger effect = lower value 0.986 | S. cerevisiae deletion strains, locus YJR075W, strain HOC1, stronger effect = lower value 0.984 | S. cerevisiae deletion strains, locus YLR058C, strain SHM2 (second series), stronger effect = lower value 0.978 | S. cerevisiae deletion strains, locus YMR219W, strain ESC1, stronger effect = lower value 0.988 | [9] 0.955 | [10] 0.958 | [11] 0.996 | [12] 0.903 | S. cerevisiae deletion strains, locus YPR135W, strain CTF4, stronger effect = lower value 0.793
active: S. cerevisiae deletion strains, locus YEL061C, strain CIN8, stronger effect = lower value 0.813 | S. cerevisiae deletion strains, locus YKL190W, strain CNB1, stronger effect = lower value 0.844 | [7] 0.588 | S. cerevisiae deletion strains, locus YLR085C, strain ARP6, stronger effect = lower value 0.679 | [8] 0.623 | S. cerevisiae deletion strains, locus YML094W, strain GIM5, stronger effect = lower value 0.857 | S. cerevisiae deletion strains, locus YNL298W, strain CLA4 (second series), stronger effect = lower value 0.564 | S. cerevisiae deletion strains, locus YNR030W, strain Alg12, stronger effect = lower value 0.63 | S. cerevisiae deletion strains, locus YOL006C, strain TOP1, stronger effect = lower value 0.365 | [13] 0.648 | S. cerevisiae strains, strain wild type, stronger effect = lower value 0.765

CC(C)(C)C1(O)CCN2CC3c4ccccc4CCc4cccc(c43)C2C1 (centres undefined)
inactive: [1] 1.02 | S. cerevisiae deletion strains, locus YAL040C, strain CLN3, stronger effect = lower value 0.975 | S. cerevisiae deletion strains, locus YCL061C, strain MRC1 (second series), stronger effect = lower value 0.986 | [4] 1 | S. cerevisiae deletion strains, locus YDR363W, strain ESC2, stronger effect = lower value 1.04 | S. cerevisiae deletion strains, locus YER002W, strain NOP16, stronger effect = lower value 0.993 | [9] 1.01 | [14] 1.02 | [10] 0.983 | S. cerevisiae deletion strains, locus YNL175C, strain NOP13, stronger effect = lower value 0.996 | S. cerevisiae deletion strains, locus YNL197C, strain WHI3, stronger effect = lower value 0.972 | S. cerevisiae deletion strains, locus YNL224C, strain SQS1, stronger effect = lower value 0.997 | [11] 1.01 | S. cerevisiae deletion strains, locus YOR083W, strain WHI5 (second series), stronger effect = lower value 1.01 | [12] 1.02 | [13] 0.999

CC1(C)OC(=O)C=CC2(C)C1CC(O)C1(C)C2CCC2(C)C(c3ccoc3)OC(=O)C3OC321 (centres undefined)
inactive: [1] 1.02 | S. cerevisiae deletion strains, locus YBR021W, strain FUR4, stronger effect = lower value 0.971 | [2] 1.01 | S. cerevisiae deletion strains, locus YCL029C, strain bik1, stronger effect = lower value 1.02 | S. cerevisiae deletion strains, locus YDL035C, strain GPR1, stronger effect = lower value 1.01 | S. cerevisiae deletion strains, locus YDL074C, strain BRE1, stronger effect = lower value 1.02 | [3] 1.01 | S. cerevisiae deletion strains, locus YDL134C, strain PPH21, stronger effect = lower value 1.01 | S. cerevisiae deletion strains, locus YDL185W, strain tfp1, stronger effect = lower value 1.02 | S. cerevisiae deletion strains, locus YDL192W, strain arf1, stronger effect = lower value 1.01 | S. cerevisiae deletion strains, locus YDR101C, strain arx1, stronger effect = lower value 0.998 | S. cerevisiae deletion strains, locus YDR162C, strain NBP2, stronger effect = lower value 1.04 | S. cerevisiae deletion strains, locus YDR318W, strain mcm21, stronger effect = lower value 1.01 | S. cerevisiae deletion strains, locus YDR388W, stronger effect = lower value 1.02 | S. cerevisiae deletion strains, locus YDR502C, strain sam2, stronger effect = lower value 1.04 | S. cerevisiae deletion strains, locus YER110C, stronger effect = lower value 1.02 | S. cerevisiae deletion strains, locus YER155C, strain BEM2, stronger effect = lower value 0.996 | S. cerevisiae deletion strains, locus YER167W, strain BCK2, stronger effect = lower value 0.997 | S. cerevisiae deletion strains, locus YGL078C, strain dbp3, stronger effect = lower value 1.01 | S. cerevisiae deletion strains, locus YGL086W, strain mad1, stronger effect = lower value 1.01 | S. cerevisiae deletion strains, locus YGL248W, strain PDE1, stronger effect = lower value 1.01 | [5] 1 | S. cerevisiae deletion strains, locus YGR135W, strain pre9, stronger effect = lower value 1.04 | S. cerevisiae deletion strains, locus YGR252W, strain gcn5, stronger effect = lower value 0.965 | [6] 1.01 | S. cerevisiae deletion strains, locus YHR079C, strain IRE1 (second series), stronger effect = lower value 1.01 | S. cerevisiae deletion strains, locus YHR094C, strain hxt1, stronger effect = lower value 1.02 | S. cerevisiae deletion strains, locus YHR129C, strain ARP1, stronger effect = lower value 1 | S. cerevisiae deletion strains, locus YHR200W, strain rpn10, stronger effect = lower value 1.01 | S. cerevisiae deletion strains, locus YIL066C, strain RNR3, stronger effect = lower value 1.01 | S. cerevisiae deletion strains, locus YIL073C, strain SPO22, stronger effect = lower value 1.03 | S. cerevisiae deletion strains, locus YIL125W, strain kgd1, stronger effect = lower value 1.02 | S. cerevisiae deletion strains, locus YIR030C, strain dcg1, stronger effect = lower value 1.01 | S. cerevisiae deletion strains, locus YJL095W, strain BCK1, stronger effect = lower value 1.03 | S. cerevisiae deletion strains, locus YJL134W, strain LCB3, stronger effect = lower value 1.01 | S. cerevisiae deletion strains, locus YJL168C, strain set2, stronger effect = lower value 1.01 | S. cerevisiae deletion strains, locus YJL187C, strain SWE1 (second series), stronger effect = lower value 1.01 | S. cerevisiae deletion strains, locus YKL009W, strain mrt4, stronger effect = lower value 1.01 | S. cerevisiae deletion strains, locus YKL068W, stronger effect = lower value 1.02 | S. cerevisiae deletion strains, locus YKL085W, strain MDH1 (second series), stronger effect = lower value 1 | S. cerevisiae deletion strains, locus YKL085W, strain MDH1, stronger effect = lower value 1 | S. cerevisiae deletion strains, locus YKR001C, strain vps1, stronger effect = lower value 1.04 | [7] 1.05 | S. cerevisiae deletion strains, locus YLR058C, strain SHM2, stronger effect = lower value 1.01 | S. cerevisiae deletion strains, locus YLR102C, strain apc9, stronger effect = lower value 1.01 | [8] 1.09 | S. cerevisiae deletion strains, locus YLR268W, strain sec22, stronger effect = lower value 1.02 | S. cerevisiae deletion strains, locus YLR330W, strain CHS5, stronger effect = lower value 1.01 | S. cerevisiae deletion strains, locus YLR342W, strain FKS1 (second series), stronger effect = lower value 0.995 | S. cerevisiae deletion strains, locus YLR371W, strain rom2, stronger effect = lower value 0.997 | S. cerevisiae deletion strains, locus YLR418C, strain cdc73, stronger effect = lower value 1.05 | S. cerevisiae deletion strains, locus YML016C, strain PPZ1, stronger effect = lower value 1.01 | S. cerevisiae deletion strains, locus YML032C, strain rad52, stronger effect = lower value 1.02 | S. cerevisiae deletion strains, locus YML124C, strain tub3, stronger effect = lower value 1.01 | S. cerevisiae deletion strains, locus YMR078C, strain ctf18, stronger effect = lower value 1 | S. cerevisiae deletion strains, locus YMR223W, strain ubp8, stronger effect = lower value 1.01 | [9] 1.01 | [14] 1.06 | S. cerevisiae deletion strains, locus YNL067W, strain RPL9B, stronger effect = lower value 1.02 | [10] 1.01 | S. cerevisiae deletion strains, locus YNL233W, strain BNI4, stronger effect = lower value 1.01 | S. cerevisiae deletion strains, locus YNL250W, strain rad50, stronger effect = lower value 1.01 | S. cerevisiae deletion strains, locus YNL271C, strain bni1, stronger effect = lower value 1.01 | S. cerevisiae deletion strains, locus YNL298W, strain CLA4, stronger effect = lower value 1.04 | S. cerevisiae deletion strains, locus YNL307C, strain MCK1, stronger effect = lower value 1.02 | [11] 1 | S. cerevisiae deletion strains, locus YNR052C, strain pop2, stronger effect = lower value 1.02 | S. cerevisiae deletion strains, locus YOL012C, strain htz1 0.873 | S. cerevisiae deletion strains, locus YOL147C, strain pex11, stronger effect = lower value 1.01 | S. cerevisiae deletion strains, locus YOR061W, strain CKA2, stronger effect = lower value 1.01 | S. cerevisiae deletion strains, locus YOR069W, strain VPS5, stronger effect = lower value 1.01 | S. cerevisiae deletion strains, locus YOR136W, strain idh2, stronger effect = lower value 1.02 | S. cerevisiae deletion strains, locus YOR144C, strain elg1, stronger effect = lower value 1.01 | S. cerevisiae deletion strains, locus YOR184W, strain ser1, stronger effect = lower value 0.995 | S. cerevisiae deletion strains, locus YOR316C, strain cot1, stronger effect = lower value 1.02 | [13] 1.01 | S. cerevisiae deletion strains, locus YPR119W, strain clb2, stronger effect = lower value 1 | S. cerevisiae deletion strains, locus YPR141C, strain kar3, stronger effect = lower value 1.01 | S. cerevisiae deletion strains, locus YPR167C, strain met16, stronger effect = lower value 1 | S. cerevisiae deletion strains, strain wtn01, stronger effect = lower value 1.01
